RE007 growth inh = less growth of the S. pombe RE007 Vpr strain; S. pombe RE007 Vpr strain, BacTiter-Glo ATP luminescence, 24 h; Potency, µM (top dose mostly 92.2 µM), inactives show at the highest dose activity change, negative = less growth, hits mostly inhibitors; 0.21% of 360,000 active; AID 651644; active means well fitted falling curve with a large enough effect; inconclusive means small, poorly fitted or top-dose-only effect; inactive means no such curve, though single readings can be large or run the other way; further: potency means the concentration at half of the fitted maximal effect; on the % scale 0 is the no-effect control and ±100 the full control effect; nearly all actives have a fitted effect of over 50% in size
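Fission yeast strain RE007, carrying one chromosomally integrated HIV-1 vpr copy, was seeded at OD 0.01 in PMG+AL medium with 23 nL pinned compound. After 24 h at 30 °C and 99% humidity, viability was read by BacTiter-Glo luminescence.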
LmPK inhibitor = LmPK (Leishmania mexicana) enzyme inhibition; Q27686; purified LmPK, Kinase-Glo ATP luminescence, 1 h; Potency, µM (doses to about 57.5 µM), for the others: at the highest dose activity change, negative = inhibition, most hits filed as inhibitors; 0.37% of 290,000 active; AID 1721; further: potency means the concentration at half of the fitted maximal effect; on the % scale 0 is the no-effect control and ±100 the full control effect
Target sequence (Q27686 whole entry, looked up): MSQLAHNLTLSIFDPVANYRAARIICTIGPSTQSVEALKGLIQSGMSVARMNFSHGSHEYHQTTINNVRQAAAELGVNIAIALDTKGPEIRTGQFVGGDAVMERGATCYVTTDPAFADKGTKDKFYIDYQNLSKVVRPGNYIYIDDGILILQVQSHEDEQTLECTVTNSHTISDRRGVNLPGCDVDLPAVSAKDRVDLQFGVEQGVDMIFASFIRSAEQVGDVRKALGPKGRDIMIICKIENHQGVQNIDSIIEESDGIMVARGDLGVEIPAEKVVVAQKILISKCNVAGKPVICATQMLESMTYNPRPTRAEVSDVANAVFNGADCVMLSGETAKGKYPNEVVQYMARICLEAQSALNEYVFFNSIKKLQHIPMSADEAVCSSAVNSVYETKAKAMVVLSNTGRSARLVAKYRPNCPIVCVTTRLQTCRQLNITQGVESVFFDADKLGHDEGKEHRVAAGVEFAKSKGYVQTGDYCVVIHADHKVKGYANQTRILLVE
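Kinase-Glo luminescence read after 1 h RT reaction of 0.1 nM LmPK with 0.5 mM PEP and 0.1 mM ADP. Activity scaled between uninhibited and enzyme-free controls.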
Shiga toxin inh = inhibitors of Shiga toxin in Vero cells; 9.2% of 290,000 active; Vero cells, Shiga toxin protein synthesis inhibition reporter; AID 2315; inhibition, % at 38.7 µM; in the data active means inhibition mostly above about 28%, no sharp cut-off; inactive means mostly below about 43%; further: 0% is about no effect
TbPYK inhibitor = blocks Trypanosoma brucei pyruvate kinase; AID 624173; 0.12% of 410,000 active; Q57TT1; TbPYK enzyme, Kinase-Glo Plus ATP luminescence, 45 min; Potency, µM (series often up to 76.8 µM), for inactives: at the top dose activity, negative = inhibition, hits mostly inhibitors; further: potency means the concentration at half of the fitted maximal effect; on the % scale 0 is the no-effect control and ±100 the full control effect; nearly all actives have a fitted effect of over 50% in size
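Activity of T. brucei pyruvate kinase was followed by Kinase-Glo Plus luminescence after the enzyme reacted 45 min at room temperature with 130 uM ADP (final) and substrate. Test compounds were added before ADP at multiple concentrations.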
Giardia FBPA inh = inhibitors of Giardia lamblia fructose-1,6-bisphosphate aldolase; A8B2U2; purified Giardia FBPA; Potency, µM (top dose mostly 59.6 µM), for the others: top-dose activity, negative = inhibition, actives largely listed as inhibitors; 0.71% of 290,000 active; AID 2451; further: potency means the concentration at half of the fitted maximal effect; on the % scale 0 is the no-effect control and ±100 the full control effect; nearly all actives have a fitted effect of over 55% in size
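Giardia FBPA (40 nM reagent) was preincubated 10 min at RT with compound (up to 57.5 uM final), then substrate plus GAPDH/TPI/NAD/arsenate coupling system with diaphorase/resazurin was added; resorufin fluorescence (525/598 nm) was read after 20 min.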
Cycloheximide cs = affects cycloheximide protein synthesis inhibition readout, counter-screen. cell reporter, cycloheximide protein synthesis inhibition counterscreen. max response, %. 12% of 300,000 active; in the data active means max response mostly above about 13%, no sharp cut-off; inactive means mostly below about 14%; further: read at 38.3 µM for the half of the compounds with a filed dose; 0% is about no effect
The depositor's hits bear a star; ? = inconclusive; · = not tested or not shown; [ ] = another dose, or the depositor's remark. The entries come from a sample that favours hits as a whole. Unless noted, the call rests on the fitted dose curve; in most records, active means well fitted curve in the direction sought with a large enough effect; inconclusive means small, poorly fitted or top-dose-only effect, or another doubt; inactive means no such curve, though single readings can be large; an effect the other way counts as inactive or inconclusive.

SMILES	RE007 growth inh	LmPK inhibitor	Shiga toxin inh	TbPYK inhibitor	Giardia FBPA inh	Cycloheximide cs
O=C(CN1CCCCC1)Nc1nnc(-c2ccc([N+](=O)[O-])cc2)s1	-15%	7%	56	1%	-6%	21*
Cc1cc(NC(=O)c2cc(-c3ccc(O)cc3)on2)no1	3%	1%	93*	5%	8%	42*
O=C(CN1CCCCCC1)Nc1cc([N+](=O)[O-])ccc1Cl	0%	5%	-15	0%	-10%	-3
O=C(Nc1ccc(Cl)c(C(F)(F)F)c1)C1Cc2c(-c3ccccc3)ccnc2O1 (stereo unspecified)	4%	·	·	-7%	·	·
OC(c1cccc(Cl)c1)c1nc(/C=C/c2ccc(C(F)(F)F)cc2)cs1 (stereo unspecified)	?	·	·	-5%	·	·
C(=C\c1ccco1)/c1ccc2ccccc2n1	?	?	52*	?	-20%	38*
CCOc1ccc(C(=O)Nc2ccc(N3CCCC3)cc2)cc1	-13%	-3%	33	-21%	-12%	19*
CCSc1ccc(NC(=O)c2cccnc2)cc1	44%	-6%	47	-10%	1%	34*
COc1ccc(/C=C2/SC(=O)N(CCNC(=O)CC(NC(C)=O)c3ccccc3)C2=O)cc1 (stereo unspecified)	-13%	-4%	29	-8%	2%	21*
O=C(COc1ccccc1)NNC(=O)c1cc2ccccc2o1	-20%	3%	2	-4%	-1%	-2
Cc1cccc(CNc2ncncc2-c2cccc(NS(C)(=O)=O)c2)c1	·	·	·	·	0%	·
Cc1nn(C(C)c2nc(-c3ccccc3)no2)c(C)c1[N+](=O)[O-] (stereo unspecified)	-3%	-2%	-11	-1%	1%	6
COc1ccccc1C(CNC(=O)c1cccc(S(=O)(=O)NCc2ccccc2)c1)N(C)C (stereo unspecified)	-9%	·	·	-3%	·	·
NC(=O)CN1CC(c2ccccc2)CC1=O (stereo unspecified)	-1%	3%	-17	4%	2%	-5
Cc1ccc(Cl)cc1NC(=O)Cn1c(SCC(=O)NCc2ccccc2)nc2ccccc21	·	·	·	1%	·	·
CC1Oc2ccccc2N(CC(=O)NCc2ccccc2)C1=O (stereo unspecified)	2%	-28%	105*	-2%	0%	31*
CCCCCOc1ccc(CSc2ncn[nH]2)cc1	-5%	6%	72*	-10%	0%	39*
CCCOc1ccc(CC2CCC(=O)NC2=O)cc1 (stereo unspecified)	29%	-3%	-9	3%	4%	-4
COc1ccc(NC(=O)CNS(=O)(=O)c2ccccc2)cc1Cl	-1%	1%	4	11%	-5%	14*
O=C(CC1CC2CCC1C2)N1CCN(S(=O)(=O)c2ccc(F)cc2)CC1 (stereo unspecified)	-8%	·	·	-1%	·	·
CC(C)N(CCn1c(SCC(=O)Nc2cccnc2Cl)nc2ccccc2c1=O)C(C)C	-5%	·	·	-1%	·	·
O=C1NC(=O)/C(=C/c2cccc3ccccc23)S1	-24%	-8%	16	-3%	-26%	17*
Cc1ccc(-c2cc(N)n(-c3ccc(F)cc3)n2)cc1	-23%	-6%	67*	0%	-3%	49*
Cn1c(=O)c2cc(C(=O)N3CCN(c4ccc(Cl)cc4)CC3)sc2c2ccccc21	·	·	·	4%	·	·
COc1ccc2c(/C=N/Nc3ccc(C(=O)O)cc3)c[nH]c2c1	-9%	3%	133*	-8%	-6%	47*
SMILES	RE007 growth inh	LmPK inhibitor	Shiga toxin inh	TbPYK inhibitor	Giardia FBPA inh	Cycloheximide cs
O=C(CS(=O)(=O)Cc1ccccc1)Nc1nc2c(s1)CCCC2	-2%	-7%	31	5%	-1%	-3
COc1cc(CNc2ccccc2SC)ccc1O	-5%	0%	70*	-26%	-25%	25
Cc1onc(-c2c(F)cccc2Cl)c1C(=O)Nc1cc2cc([N+](=O)[O-])ccc2oc1=O	-21%[18.4 µM]	·	·	5%	·	·
CCN1/C(=C2\C(=O)N(C)C(=S)N2c2ccccc2)C=Cc2ccccc21	-28%	18µM*	-7	?	-9%	-3
Cn1c(SCc2ccc(C#N)cc2Cl)nc2ccccc21	-20%	-28%	125	-5%	-25%	40*
O=C(C(=O)N1CCN(c2ccc(F)cc2)CC1)c1cn(CC(=O)N2CCOCC2)c2ccccc12	-11%	-8%	-7	4%	·	-11
CC(/C=N/Nc1nc2ccccc2[nH]1)=C\c1ccccc1	-9%	-5%	13	-1%	1%	23*
Cc1ccc(S(=O)(=O)N2CCCC2)cc1C(=O)NCCN1CCOCC1	0%	-10%	28*	-5%	·	29*
CC1Cc2cc(/C(O)=C3/C(=O)C(=O)N(Cc4ccco4)C3c3cccs3)ccc2O1 (stereo unspecified)	13%	0%	87*	5%	1%	46*
CCN1CCN(Cc2oc(CO)cc(=O)c2O)CC1	-21%	-3%	-20	2%	-3%	-9
CC(=O)OC1CC[C@@]2(C)C(CC[C@@]3(C)C2CC=C2C4CC(C)(C)CC[C@]4(C(=O)O)CC[C@@]23C)C1(C)C (stereo partly specified)	·	·	·	·	3%	·
CN1C(=O)CC(N2CCN(CCN=CC3=C(O)CC(C)(C)CC3=O)CC2)C1=O (stereo unspecified)	-17%	-2%	19	-5%	4%	8
N#Cc1ccccc1NC(=O)COc1ccccc1C(=O)Nc1ccccc1	-10%	·	·	-2%	·	·
COC(=O)C/C=C/[C@@H](C)[C@H](NC(=O)OCC(Cl)(Cl)Cl)c1cccc(OC)c1	·	·	·	·	0%	·
